Only some compounds are listed: those with a hit (about 4.6% of all), similar ones and a draw of the others.
TRHR agonist-1 = qHTS for Small Molecule Agonists and Allosteric Enhancers of Human TRH Receptor: Primary Screen for Agonists; Thyrotropin-releasing hormone receptor (Homo sapiens), P34981; activation, % at 2 µM; TRHR cells, calcium flux fluo-8, FDSS agonist mode; 360,000 compounds, 0.18% hits; in the data active = activation above about 30%; also: 0% is about no effect
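TRHR-expressing cells, plated overnight in medium with 10% serum, were loaded with fluo-8 calcium dye at room temperature. After a 10 s baseline, library compound was pin-added and calcium release was recorded kinetically (ex 480/em 530) as agonist response.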
D1 ag = Allosteric Agonists of the Human D1 Dopamine Receptor: qHTS; D(1A) dopamine receptor (Homo sapiens), P21728; activation, % at 2 µM; 360,000 compounds, 1% hits; HEK293 T-REx D1 cells, calcium flux, agonist mode; in the data active = activation above about 30%; also: 0% is about no effect
Target sequence (P21728 whole entry, looked up): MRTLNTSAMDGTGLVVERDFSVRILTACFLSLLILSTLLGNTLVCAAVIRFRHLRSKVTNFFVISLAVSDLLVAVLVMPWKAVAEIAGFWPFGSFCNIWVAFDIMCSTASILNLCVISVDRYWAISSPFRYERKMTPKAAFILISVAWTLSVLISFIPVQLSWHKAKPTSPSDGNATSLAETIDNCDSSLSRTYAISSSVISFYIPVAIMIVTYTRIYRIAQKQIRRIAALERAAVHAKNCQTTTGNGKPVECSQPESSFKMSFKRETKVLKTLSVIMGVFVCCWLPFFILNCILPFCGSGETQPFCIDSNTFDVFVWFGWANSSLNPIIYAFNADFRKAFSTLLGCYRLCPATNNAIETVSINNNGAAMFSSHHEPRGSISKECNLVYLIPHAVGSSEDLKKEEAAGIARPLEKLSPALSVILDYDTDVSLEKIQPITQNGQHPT
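Inducible HEK293 T-REx D1 cells, force-coupled to calcium signalling, were plated at 4000 cells/well with tetracycline and held overnight at 30 C. After no-wash calcium dye loading, compound-evoked calcium rise over 180 s flagged agonists.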
D1 antag = Antagonist of Human D 1 Dopamine Receptor: qHTS; D(1A) dopamine receptor (Homo sapiens), P21728; 360,000 compounds, 3.2% hits; HEK293 TREx D1 cells, calcium flux, dopamine EC80; stronger effect = lower value; activity change, negative = inhibition, % at 10 µM; in the data active = activity change below about -30%; also: % is scaled to controls: 0 for no effect and ±100 for the full control effect
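Using tetracycline-induced force-coupled D1 Hek293 cells and a calcium dye, signals were followed for 180 s after compound, then for 180 s after EC80 dopamine, to detect inhibitors.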
Epigenetic reg = Quantitative High-Throughput Screen for Regulators of Epigenetic Control | murine LDR cells, GFP reporter derepression, 30 h | Potency, µM (titrated, usually from 53.9 µM), inactives show top-dose GFP activation, actives largely listed as activators | 280,000 compounds, 0.2% hits | AID 1865, 2009; also: potency is read from the fitted curve at half-maximal effect; % of control where 0% means no effect; nearly all actives have a fitted effect of over 60% in size
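Murine LDR cells carrying a silenced, genomically integrated CMV-driven GFP reporter were exposed to compound for 30 hours at 37 C. After PBS washes, GFP-positive cells (20–120 um objects) were counted by laser-scanning microplate cytometry.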
TRHR enhancer-1 = qHTS for Small Molecule Agonists and Allosteric Enhancers of Human TRH Receptor: Primary Screen for Enhancers; enhancement, % at 2 µM; TRHR cells, fluo-8 calcium fluorescence, EC20 TRH enhancement; 360,000 compounds, 0.66% hits; Thyrotropin-releasing hormone receptor (Homo sapiens), P34981; in the data active = enhancement above about 30%; also: 0% is about no effect
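TRHR-expressing cells loaded with fluo-8 calcium dye were read kinetically (ex 480/em 530) during compound addition, then stimulated with an EC20 of TRH (10 nM final). Enhancement of the Gq-mediated intracellular calcium response was scored.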
D1 PAM = Potentiators of Human D1 Dopamine Receptor: qHTS | HEK293 TREx D1 cells, calcium flux, dopamine EC20 potentiation | AID 504651, 2011 | potentiation, % at 10 µM | D(1A) dopamine receptor (Homo sapiens), P21728 | 360,000 compounds, 0.036% hits; in the data active = potentiation above about 30%; also: 0% is about no effect
TRHR enhancer-2 = qHTS for Small Molecule Agonists and Allosteric Enhancers of Human TRH Receptor: Confirmation Screen for Enhancers; TRH receptor cell assay, enhancer confirmation qHTS; activity change, negative = inhibition, % at 46.1 µM; AID 493076, 2011; shares compounds with TRHR enhancer-1; 970 tested, under 10 active;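 also: compound effect scored on response to added TRH at EC20 of 10 nM; 0% is about no effect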
TRHR agonist-2 = qHTS for Small Molecule Agonists and Allosteric Enhancers of Human TRH Receptor: Confirmation Screen for Agonists; shares compounds with TRHR enhancer-1; TRHR-expressing cells, agonist activation read-out; Potency, µM (highest dose often 46.1 µM), without a hit: at the highest dose activation, usual class: activators; 970 compounds, 8% hits; AID 493078, 2011; also: potency is read from the fitted curve at half-maximal effect; 0% is about no effect; nearly all actives have a fitted effect of over 75% in size
The depositor's hits bear a star; ? = inconclusive; . = no result given. Unless noted, calls follow the shape of the dose curve; as a rule, active = well fitted curve in the direction sought with a large enough effect; inconclusive = small, poorly fitted or top-dose-only effect, or another doubt; inactive = no such curve, though single readings can be large; an effect the other way counts as inactive or inconclusive.

SMILES	TRHR agonist-1	D1 ag	D1 antag	Epigenetic reg	TRHR enhancer-1	D1 PAM	TRHR enhancer-2	TRHR agonist-2
O=C(COC(=O)CCc1c[nH]c2ccccc12)Nc1ccccc1	0	2	-9	.	-2	-8	.	.
Nc1nc(SCc2c(Cl)cccc2Cl)n[nH]1	-1	0	-23	1%	45*	-9	1	4%
CCn1c(C)c(C)c2cc(C(=O)NC3CCCCCC3)ccc21	0	1	-2	.	45*	0	?	2%
Cc1ccc2cc(COC(=O)C3CCCO3)c(=O)[nH]c2c1 (centres undefined)	1	2	-7	0%	45*	-2	-7	1%
COc1cc(NC(=S)NCCc2c[nH]c3ccccc23)c(OC)cc1Cl	0	4	-7	-1%	49*	-1	-7	2%
Cc1cc(O)c(C2(C(F)(F)F)NCCNC2=O)cc1C (centres undefined)	2	4	2	0%	43*	-5	-3	0%
CCC(C)NC(=O)CSc1nc2cc3c(cc2c(=O)n1CCCCCC(=O)NCc1ccc(OC)cc1)OCO3 (centres undefined)	-1	2	12	-1%	1	6	.	.
O=S(=O)(Nc1ncnc2c1oc1ccccc12)c1ccc(Cl)s1	0	-1	9	5%	51*	3	-8	5%
COCCCNC(=O)C(C)n1c2ccccc2c2cnn(C)c(=O)c21 (centres undefined)	0	1	0	2%	4	-2	.	.
COc1ccc(C(OCC(O)CNCCc2ccc(S(N)(=O)=O)cc2)c2ccc(OC)cc2)cc1 (centres undefined)	3	10	16	.	-4	4	.	.
NC(=O)CSc1nnc(-c2ccc(S(=O)(=O)N3CCCCC3)cc2)n1-c1ccccc1	0	3	-4	-3%	50*	7	?	-1%
CC(C)(C)c1ccc(-c2csc(NNC3=NCCCCC3)n2)cc1	0	0	.	2%	55*	1	7	6%
CN(c1ccccc1)C(CNS(=O)(=O)c1ccccc1)c1ccccc1 (centres undefined)	-1	3	7	-4%	12	-2	.	.
Cc1c(C(=O)Nc2ccc(F)cc2F)nnn1-c1ccccc1Br	0	-1	-2	-3%	3	1	.	.
CCN(CC)c1ccc(/C=N/NC(=O)c2cccc(S(=O)(=O)N3CCOCC3)c2)c(O)c1	39*	12	-29	-3%	-2	-4	3	?
O=c1[nH]c2cc3ccccc3cc2nc1C(F)(F)F	29	17	-2	-5%	-4	9	-2	?
CC(C)CCn1c(=O)c2cccnc2n(CC(=O)Nc2ccc(F)cc2)c1=O	1	1	7	1%	-2	-4	.	.
O=C(O)C1=C[C@@H](c2csc3ccccc23)C[C@@H](OCCCCO)O1	0	0	-23	1%	49*	0	0	3%
O=C(COc1ccc(Br)cc1)N1CCCCCC1	0	0	-8	1%	-1	-3	.	.
C=CC1=C(C(=O)O)N2C(=O)[C@@H](NC(=O)C(N=O)c3csc(N)n3)[C@H]2SC1 (some centres undefined)	.	.	.	7%	.	.	.	.
C/C=C/c1ccc2oc(-c3ccc(O)cc3)c(C)c2c1	.	.	.	5%	.	.	.	.
CCC(=NCc1ccco1)c1c(C(F)(F)F)[nH]n(-c2nc3ccccc3s2)c1=O	-1	4	5	3%	-3	1	.	.
COc1ccc(CN2CCC(C(=O)Nc3ccc(Oc4ccccc4)nc3)CC2)cc1F	2	31*	-24	.	72*	-9	-2	?
COCCCNC(=O)CSc1nc2c(sc3ccccc32)c(=O)n1CCc1ccccc1	0	0	6	1%	-1	-2	.	.
Cc1ccc(NC(=O)NC2CCCCCCC2)cc1C	1	6	-19	.	7	-14	.	.
SMILES	TRHR agonist-1	D1 ag	D1 antag	Epigenetic reg	TRHR enhancer-1	D1 PAM	TRHR enhancer-2	TRHR agonist-2
COc1ccc2c(c1)C(=O)[C@H](OC(=O)NS(=O)(=O)c1ccc(F)cc1)[C@@H](c1ccc(OC)c(Br)c1)O2	.	.	.	0%	.	.	.	.
O=C(Cc1cccs1)N=Nc1c(O)[nH]c2ccccc12	-2	0	-9	2%	43*	-7	-4	4%
O=S(=O)(NCC1(N2CCOCC2)CCCCC1)c1ccc(Cl)cc1C(F)(F)F	46*	2	1	.	7	-4	4	?
CCOc1ccc(NC(C)C(=O)N/N=C/c2cccs2)cc1 (centres undefined)	0	2	-11	-8%	50*	-3	-5	1%
Cc1cc(-n2c(SCc3ccccc3F)nc3n[nH]c(C)c3c2=N)ccc1Cl	1	0	-3	2%	54*	-6	-11	1%
CCN(CC)C(=O)C1CCN(c2ncnc3c2cnn3-c2ccc(C)cc2C)CC1	-1	1	-9	-2%	44*	-4	-7	2%
CC1CN(C(=O)N2CCC(C(=O)NCc3ccccc3F)CC2)c2cc(Cl)ccc2O1 (centres undefined)	0	12	44	1%	-6	2	.	.
COc1ccc(N2CCN(C(=O)Cn3cnc4sc(C)c(S(=O)(=O)N5CCCCC5)c4c3=O)CC2)cc1	0	2	-6	2%	0	0	.	.
Cc1nc(NCc2ccccc2)c2nc(-c3ccccc3)n(C(C)CN(C)C)c2n1 (centres undefined)	.	.	.	-1%	.	.	.	.
Cn1nnc2c(N3CCN(c4cccc(Cl)c4)CC3)ncnc21	0	1	.	1%	1	-2	.	.
COC(=O)c1cc(C(=O)OC)cc(-n2c(C)cc(C=O)c2C)c1	0	2	-4	1%	1	3	.	.
